This is a sample that favours compounds with a hit; in the whole collection about 6.5% have one here.
HCMV antiviral: inhibitors of human cytomegalovirus | HFF cells, HCMV-luciferase reporter, 72 h; active compounds read low | activity change, negative = inhibition, % at 57.5 µM | actives 4.5% (n = 410,000) | AID 1259415; in the data active = activity change below about -60%; inconclusive = no clear call, values can overlap the other calls; inactive = above about -39%
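After 16 h attachment at 37C, HFF cells received test compound and HCMV-luciferase (1 PFU/cell); reporter luminescence read 72 h later, data normalized against buffer-only and known inhibitor Salinomycin.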
LASV entry inh: blocks Lassa virus binding to or entry into cells | actives 1.2% (n = 300,000) | AID 540256 | Lassa virus pseudotype entry inhibition, cell reporter | Potency, µM (doses to about 37.9 µM), for inactives: top-dose activity change, negative = inhibition, hits mostly inhibitors; calls by dose curve; tested in HEK293 cells; note: potency is the fitted concentration of half-maximal effect; nearly all actives have a fitted effect of over 50% in size
FMDV antiviral: blocks foot and mouth disease virus. FMDV antiviral cell-based qHTS. Potency, µM (titrated, usually from 57.9 µM), for the others: top-dose activity change, negative = inhibition, actives largely listed as inhibitors. actives 1.2% (n = 410,000). AID 1159524; calls by dose curve; tested in HEK293T cells; note: read-out not given here; potency is the fitted concentration of half-maximal effect; nearly all actives have a fitted effect of over 45% in size
Marburg entry inh: blocks Marburg virus binding to or entry into cells. Marburg virus pseudotyped entry inhibition, cell reporter. Potency, µM (doses to about 37.8 µM), without a hit: top-dose activity change, negative = inhibition, most hits filed as inhibitors. actives 1.8% (n = 300,000). AID 540276; calls by dose curve; tested in HEK293 cells; note: potency is the fitted concentration of half-maximal effect
VACV mCherry inh: inhibitors of vaccinia virus infection (mCherry reporter signal); actives 0.63% (n = 310,000); AID 720579; Vaccinia virus mCherry reporter infection, fluorescence; Potency, µM (highest dose often 36.5 µM), without a hit: at the highest dose activity change, negative = inhibition, most hits filed as inhibitors; calls by dose curve; tested in A549 cells; note: potency is the fitted concentration of half-maximal effect; nearly all actives have a fitted effect of over 35% in size
Vaccinia Venus: inhibitors of vaccinia virus (Venus reporter) | Vaccinia virus Venus reporter expression, fluorescence | actives 0.46% (n = 330,000) | AID 720580 | Potency, µM (highest dose often 36.5 µM), for inactives: at the highest dose activity change, negative = inhibition, actives largely listed as inhibitors; calls by dose curve; tested in A549 cells; note: potency is the fitted concentration of half-maximal effect; nearly all actives have a fitted effect of over 30% in size
Active calls of the source: *; i = inactive; u = inconclusive; x = no result given; [ ] = another dose, or the depositor's remark. % is set by controls: 0 for no effect and ±100 for the full control effect.

SMILES	HCMV antiviral	LASV entry inh	FMDV antiviral	Marburg entry inh	VACV mCherry inh	Vaccinia Venus
Cc1cc(C)n(CC(=O)Nc2ccc(F)c(F)c2)c(=O)c1C#N	12.8	12.4%[46.1 µM]	-6.4%	x	6.9%	-8.5%
COc1ccc(N2CCN(C(CNC(=O)C(=O)NCc3ccc(F)cc3)c3cccnc3)CC2)cc1 (centres undefined)	-8.3	u	u	x	i	-17.8%
CC(=O)O[C@@]12CO[C@@H]1C[C@H](O)[C@@]1(C)C(=O)[C@H](O)C3=C(C)[C@@H](OC(=O)[C@H](O)[C@@H](NC(=O)OC(C)(C)C)c4ccccc4)C[C@@](O)([C@@H](OC(=O)c4ccccc4)[C@H]21)C3(C)C	x	x	x	x	i	u
CC[C@@]1(O)C(=O)OCc2c1cc1n(c2=O)Cc2cc3c(N)cccc3nc2-1	-99.4*	x	u	x	u	u
CSc1ccc(/C=N/NC(=O)CNc2cccc3ccccc23)cc1	2.2	9.4%	-5.0%	u	-15.5%	-14.1%
O=c1oc(C2(O)CCCCC2)cc2ccccc12	-23.8	x	-12.9%	x	4.5%	-13.3%
CCOCCCNC(=O)c1cn(CC)c2ccc(S(=O)(=O)N(C)C3CCCCC3)cc2c1=O	-33.4	x	-10.4%	x	x	x
O=C1/C(=C/c2cccs2)SC(=S)N1CC(=O)N1CCCCC1CCO (centres undefined)	-82.8*	x	11.8%	x	x	x
CCOc1ccc(CCNC(=O)COC(=O)c2c(C)nn(-c3ccccc3)c2C)cc1OCC	-98.6*	-17.0%[46.1 µM]	5.9%	0.4%[46.1 µM]	-5.1%	-8.6%
CCOC(=O)CNC(=S)N(Cc1ccc(C)cc1)Cc1ccc(C)o1	-81.6*	u	-8.1%	u	-16.1%	-10.4%
CCCCCCCCNC(=O)CC(NS(=O)(=O)c1ccc(NC(C)=O)cc1)C(C)C (centres undefined)	-16.3	2.06µM*	11.7%	7.7%	-27.4%	-23.4%
Nc1ccc(-c2ccc(N)c([N+](=O)[O-])c2)cc1[N+](=O)[O-]	u	2.4%	7.2%	-17.1%	x	x
O=C(CCCN1C(=O)c2cccc3cccc(c23)C1=O)N1CCN(c2ncccn2)CC1	-66.2*	x	-8.2%	x	x	x
CCOC(=O)c1cnc2c(C)cc(C)cc2c1NCCCN1CCOCC1	-61.8*	x	-16.4%	x	x	x
O=C(NCc1cccc(C(F)(F)F)c1)O[C@H]1CC[C@@]23CCCN2C(=O)CCC[C@H]3[C@H]1Cc1ccccc1	-16.9	x	x	x	x	x
CCN1c2cc(C)ccc2-n2cccc2C12CCN(C(=O)Nc1cc(OC)c(OC)c(OC)c1)CC2	32.4	u	u	x	-12.1%	-20.5%
CCn1c(C(=O)N2CCCC(C(=O)NCCCOC)C2)cc2sccc21 (centres undefined)	-5.0	x	-6.1%	10.6%[46.1 µM]	-10.4%	-4.4%
COC(=O)C1CCN(C(c2cccs2)c2sc3nc(C)nn3c2O)CC1 (centres undefined)	-14.1	x	-14.0%	x	-0.7%	-8.7%
Cc1cccc(C)c1OCc1cc(C(=O)N2CCC(c3ccncc3)CC2)no1	u	14.1%[46.1 µM]	-4.1%	u	-15.9%	-20.3%
COc1ccccc1Nc1c2c(nc3ccc(NC(=O)c4cccc(F)c4)cc13)CCCC2	-107.2*	u	31.6µM*	u	11.2µM*	u
COc1ccc2c(c1O)-c1cccc3c1C(C2)N(C)CC3 (centres undefined)	x	x	x	1µM*	x	x
CCOc1ccc(C(=O)Nc2ccc(N3CCN(C)CC3)cc2)cc1Br	39.8	6.0%	-7.0%	11.2µM*	x	u
CCOC(=O)c1sc(NC(=O)c2ccccc2)cc1C	27.6	u	36.3%	u	x	x
COc1cc(OC)c(NC(=O)c2ccccc2F)cc1Cl	-2.5	x	36.0%	x	x	x
COc1ccc(-c2cc(NC=O)c3ncc(-c4cccc(C(=O)NCCN(C)C)c4)n3c2)cc1	-65.6*	x	-4.9%	x	9.4%	-15.7%
SMILES	HCMV antiviral	LASV entry inh	FMDV antiviral	Marburg entry inh	VACV mCherry inh	Vaccinia Venus
CCN1/C(=C/c2cc[n+](CCCS(=O)(=O)[O-])c3ccccc23)Sc2ccccc21	u	u	-19.1%	9.2%[46.1 µM]	i	222.1%
O=c1[nH]c(-c2ccccn2)nc2ccccc12	-106.4*	u	-14.7%	u	x	-17.2%
CCC(=O)N1CCc2cc(Br)cc(S(=O)(=O)CCC(=O)Nc3cccc(C)c3C)c21	21.4	8.5%[46.1 µM]	41.3%	6.8%[46.1 µM]	-16.7%	3.6%
CC(C)(C)C(=O)/C=c1\[nH]c(=O)/c(=C\c2ccc(F)cc2)s1	33.0	-9.4%	-24.1%	-18.1%[46.1 µM]	x	11.2µM*
Cc1nc(N2CCN(C)CC2)c2c3c(sc2n1)CCCC3	-22.2	x	-18.9%	x	x	x
Cc1cccc(CCNC(=O)c2nn(C)c3c2CSc2ccccc2-3)c1	-28.2	8.2%[46.1 µM]	-3.6%	-1.2%[46.1 µM]	-10.5%	-2.6%
CCCCC1CCC(C(=O)N(CC(C)C)c2c(N)n(CCCC)c(=O)[nH]c2=O)CC1 (centres undefined)	-17.5	17.2%[46.1 µM]	-26.8%	-5.6%	-11.5%	-6.0%
Cc1ccnc2ccc(N)cc12	x	x	x	x	-15.2%	-6.5%
CCCNC(=O)OC[C@H]1O[C@H](CCO/N=C(\C)CCN2CCCCc3nc(C)c(C)cc32)C=C[C@@H]1Oc1ccc(OC)cc1	x	x	x	-26.3%[14.2 µM]	x	x
COCCN(C)C(=O)c1cnn(-c2nccc(-c3cc(C)sc3C)n2)c1C	x	x	44.1%	x	-10.5%	5.7%
CCOc1ccc(CNC(=O)c2cc3cc(S(=O)(=O)N4CCCCC4)ccc3n2C)cc1	-68.1*	u	u	x	-27.2%	-27.1%
CCCCN1CC(COCc2ccccc2)Oc2cccc(Oc3ccc(SC)c(C)c3)c2S1(=O)=O (centres undefined)	-80.0*	x	x	x	x	x
Oc1cccc(-c2nc3ccccc3s2)c1	178.0	u	-43.9%	7.08µM*	x	-20.3%
COC(=O)[C@H]1[C@H](CO)[C@H]2Cn3c(ccc(Br)c3=O)[C@H]2N1C(=O)c1ccccn1	10.7	x	x	x	x	x
Cc1nc(C)c(C(=O)NNS(=O)(=O)c2ccc3ccccc3c2)s1	-73.0*	u	-26.5%	-31.1%	u	-3.2%
O=C(CSc1nnc(-c2ccc3c(c2)OCO3)o1)Nc1ncc(Cl)cc1Cl	-60.9*	5.4%	4.8%	-8.1%	-14.2%	-16.5%
COc1ccc2c(c1OC)CN1CCc3cc4c(cc3C1C2)OCO4 (centres undefined)	-87.2*	u	u	u	-15.4%	-20.0%
COCCN(C(=O)c1csnn1)C(C(=O)NC1CCCCC1)c1ccc(Cl)cc1 (centres undefined)	-99.2*	u	11.5%	u	i	-16.1%
CCOc1ccc(S(=O)(=O)Nc2cc3c(C(=O)OCc4ccccc4)c(C)oc3c3ccccc23)cc1	-84.0*	u	6.4%	u	-26.2%	-20.3%
COc1cccc(-c2cncnc2NCc2ccccc2)c1	x	x	-8.1%	x	-9.3%	-12.4%
O=C1c2ccccc2C(=O)C1c1ccc(O)cc1	-61.4*	-23.6%[46.1 µM]	3.8%	8.9%[46.1 µM]	-6.5%	11.7%
COC(=O)Cc1[nH]n(-c2nc3ccccc3s2)c(=O)c1C(C)=Nc1ccc(Cl)cc1	19.0	x	1µM*	x	x	x
Cc1ccc(-c2nc(NC(=O)c3nn(C)cc3[N+](=O)[O-])sc2C)cc1C	-106.9*	3.98µM*	12.6µM*	u	10µM*	12.6µM*
